About 83,000 compounds went through this panel and 20% of them were active in at least one assay; those are over-represented in the sample as a whole.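 For each line, cells grew in 96-well plates with the test compound present at a single concentration for 48 hours.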 Active and inactive are the calls of the source. The calls were made as follows: active = growth percent below 10; inactive = the rest.
System: CCRF-CEM leukemia
Assay: NCI-60 one-dose screen, 48 h (100 = growth as untreated, 0 = no growth, -100 = all killed)
Details: 10 µM unless noted

SMILES | growth
NS(=O)(=O)c1ccc(Nc2nc(N/N=C/c3ccc(F)cc3)nc(Nc3ccccc3)n2)cc1 | 20% (inactive)
COc1ccc(-c2cc(-c3ccc(Cl)cc3)nc3nc(N)nn23)cc1 | 95% (inactive)
COc1ccc(Cn2cc3c(c2-c2cc(OC)c(OC)c(OC)c2)CCCc2cnoc2-3)cc1 | 15.8% (inactive)
CN(c1ccc(F)cc1)S(=O)(=O)c1ccc(-c2cnc(C3CC3)o2)cc1 | 16.4% (inactive)
COC[C@]12CC[C@@H](C)[C@H](C)[C@H]1C1=CC[C@@H]3[C@@]4(C)CCCNC(C)(C)[C@@H]4CC[C@@]3(C)[C@]1(C)CC2 | 17% (inactive)
C=C(C)[C@@H]1CC[C@]2(C(=O)ON)CC[C@]3(C)[C@H](CC[C@@H]4[C@@]5(C)C/C(=C/c6ccc(Br)cc6)C(=O)C(C)(C)[C@@H]5CC[C@]43C)[C@@H]12 | 67.8% (inactive)
CN(c1ccc(Br)cc1)S(=O)(=O)c1ccc(-c2cnc(C3CC3)o2)cc1 | 18% (inactive)
CCCCCCNC(=O)Oc1ccc(/C(=C(\C)c2ccc(Cl)cc2)c2ccc(OCCN(C)C)cc2)cc1 | 36% (inactive)
C=C(C)[C@@H]1CC[C@]2(COS(C)(=O)=O)CC[C@]3(C)[C@H](CC[C@@H]4[C@@]5(C)CCCNC(C)(C)[C@@H]5CC[C@]43C)[C@@H]12 | 71.4% (inactive)
O=C(NNc1nc2cc(F)ccc2n2cncc12)c1cnccn1 | 14.4% (inactive)
CN1CCN(c2ccc3c(C(N)=O)c(NC(=O)c4ccc(C(C)(C)C)cc4)sc3c2)CC1 | 53.3% (inactive)
NC(=O)C(=Cc1ccc(Cl)cc1)C(N)=O | 57% (inactive)
CCN1C(=O)N(CC)C2SC(N/N=C/C=C/c3ccccc3OC)=NC21 (stereo not drawn) | 11.3% (inactive)
CC(=O)C1=NN(c2ccc(Cl)cc2)C(=O)CN1C | 104% (inactive)
CCOC(=O)c1c(NCC(=O)Nc2ccc(Br)cc2)sc2c1CCCC2 | 18.2% (inactive)
CN1CCN(c2ccc3c(c2)nc(NNC(=O)c2ccncn2)c2cccn23)CC1 | 15.3% (inactive)
CCOc1c(C#N)c(Nc2ccc(S(N)(=O)=O)cc2)c(C#N)c2nnc(C)n12 | 104% (inactive)
O=c1[nH]c(CNc2ccc(NCc3c(-c4ccccc4)no[n+]3[O-])cc2)nc2c1cnn2-c1ccccc1 | 57.9% (inactive)
C#CCOc1ccc(C(Nc2ccc(Cl)cc2)c2nnnn2C2CCCCC2)cc1 (stereo not drawn) | 91% (inactive)

SMILES | growth
COc1cc(/C=N/Nc2ccnc3cc(Cl)ccc23)cc(OC)c1O | 9.72% (active)
COc1cc(C(=O)C[n+]2ccc3ccccc3c2)cc(OC)c1OC | 97% (inactive)
Cc1ccc(NC(=O)c2ccc(CN3CCN(C)CC3)c(I)c2)cc1Oc1ccc(-c2[nH]nc3ncnc(N)c23)cc1 | 3.41% (active)
COc1ccc(Cn2cc3c(c2-c2ccccc2)CCCc2cnoc2-3)cc1 | 61.3% (inactive)
N#Cc1c(NC(=O)c2ccc(F)c(Cl)c2)sc2c1CCC(=O)C2 | 8.21% (active)
c1ccc(-c2c(-c3ccccc3)[n+](Cc3ccc4ccccc4c3)c(-c3ccccc3)n2Cc2ccc3ccccc3c2)cc1 | -21.6% (active)
CCOC(=O)C1=C(C)N=C2Sc3ccccc3N2C1c1ccccc1 (stereo not drawn) | 86.2% (inactive)
CCn1c2ccc(/C=N/NS(=O)(=O)CCN(C)C)cc2c2cc(/C=N/NS(=O)(=O)CCN(C)C)ccc21 | 103% (inactive)
Cn1cc2c(c1)-c1c(sc3nc(-c4ccc(NC(=O)Nc5cc(C(C)(C)C)on5)cc4)cn13)CC2 | 28.2% (inactive)
CCOC(=O)c1c(NC(=O)c2ccc(C(C)(C)C)cc2)sc2cc(OCCN3CCCCC3)ccc12 | 56.2% (inactive)
COc1ccccc1/C=C/C=N/NC1=NC2C(S1)N(C)C(=O)N2c1ccccc1 (stereo not drawn) | 14.3% (inactive)
CC1(C)CC[C@]2(C(=O)O)CC[C@]3(C)C(=CCC4[C@@]5(C)C[C@@H](O)[C@@H]6OC(c7cccc([N+](=O)[O-])c7)OC[C@@]6(C)C5CC[C@]43C)C2C1 (stereo partly drawn) | 44.4% (inactive)
CN(C)c1ncc(/C=C2\SC(=S)N(Cc3ccccc3Cl)C2=O)s1 | 77.3% (inactive)
O=C(/C=C1\C=CN(CCCCO)c2ccccc21)n1ccc2ccccc21 | 102% (inactive)
C#C[C@]1(O)CC[C@H]2[C@@H]3CC=C4c5sc(Nc6nc(C)cc(OC)n6)nc5CC[C@]4(C)[C@H]3CC[C@@]21C | 12.7% (inactive)
Oc1ccccc1/C=N/Nc1nc(N/N=C/c2ccccc2O)nc(N2CCOCC2)n1 | 42.3% (inactive)
IP(CCCSc1n(Cc2ccc3ccccc3c2)c(-c2ccccc2)c(-c2ccccc2)[n+]1Cc1ccc2ccccc2c1)(c1ccccc1)(c1ccccc1)c1ccccc1 | 32.5% (inactive)
Cn1cc(-c2nnc(N)nc2-c2cn(C)c3ccc(F)cc23)c2cc(F)ccc21 | 100% (inactive)
N/C(=N\OC(=O)CSc1nc2ccccc2s1)c1ccc(Cl)cc1 | 102% (inactive)

Reference: PubChem BioAssay (NCI)
